Assay results from PubChem BioAssay AID540276 (National Center for Advancing Translational Sciences (NCATS), 2011).
The campaign covered roughly 300,000 compounds. About 5,400 (1.8%) were called active. Roughly 28% stayed inconclusive and do not appear here. Shown is part of a subset that was picked to be rich in actives. Unmarked numbers belong to inactive results. Calls come from the whole dose curve; tested in HEK293 cells.

assay: qHTS for inhibitors of binding or entry into cells for Marburg Virus; conditions: Marburg virus pseudotyped entry inhibition, cell reporter; series mostly up to 37.8 µM; activity change, negative = inhibition: at the top concentration
% is set by controls: 0 for no effect and ±100 for the full control effect; potency is the fitted concentration of half-maximal effect.

SMILES	activity change, negative = inhibition	Potency
N#CC1=C(SCc2ccc(C#N)cc2)N=C(N)C(c2nc(-c3ccccc3)cs2)C12CCCCC2 (stereo unspecified)	–	7.08 µM (active)
COc1cccc(NC(=O)CN(C)C(=O)Cc2ccc(Cl)cc2Cl)c1	-19.1%	–
COc1ccc(C(=O)CC(=O)c2ccc(C)cc2)c(O)c1	1.43% [at 46.1 µM]	–
CCOc1ccc(CCNC(=O)COC(=O)C2CCN(S(=O)(=O)c3ccccc3)CC2)cc1OCC	2.99%	–
CC(C)Cn1c(SCC(=O)Nc2ccc(Cl)cc2F)nc(O)cc1=O	21%	–
CCOC(=O)c1cn(CC(=O)Nc2ccc(C(C)C)cc2)nn1	0.84%	–
CCC(=O)Nc1cccc(NC(=O)CSc2nnc(-c3ccc(NS(C)(=O)=O)cc3)n2C)c1	9.87%	–
CS(=O)(=O)c1ccc(Cl)c(NC(=O)COC(=O)c2cccc(S(=O)(=O)N3CCCC3)c2)c1	13.1% [at 46.1 µM]	–
O=C(Cc1cccs1)N1CCCC(c2nc(-c3ccc(S(=O)(=O)N4CCCC4)cc3)no2)C1 (stereo unspecified)	-24.4%	–
CCCCn1c(N)c(N(CC(C)C)C(=O)c2ccc(Br)o2)c(=O)[nH]c1=O	17.7% [at 46.1 µM]	–
O=C(COC(=O)c1ccc([N+](=O)[O-])cc1Cl)NC(=O)c1ccccc1	11.8%	–
CCCCCCC(O)(CCN1CCCCC1)c1ccccc1 (stereo unspecified)	–	12.6 µM (active)
Cc1ccccc1N1CC(C(=O)Nc2nnc(SCCC3OCCO3)s2)CC1=O (stereo unspecified)	-24.4%	–
COc1ccc(CCNC2=C(Cl)C(=O)N(Cc3ccccc3)C2=O)cc1OC	–	11.2 µM (active)
Cc1cc(C)nc(-n2nc(C)cc2NC(=O)c2ccc(Br)o2)n1	4.69%	–
Cc1cccnc1CCNC(=O)C1CCC(=O)N(Cc2cccc(F)c2)C1 (stereo unspecified)	5.71%	–
O=C(Cn1ccc2cc(S(=O)(=O)N3CCCC3)ccc21)NCc1ccccc1	-13.9% [at 46.1 µM]	–
Cc1nc(-c2ccc(F)cc2)c(CC(=O)Nc2cc(S(=O)(=O)N3CCCCC3)ccc2C)s1	-29.3% [at 46.1 µM]	–
CN(Cc1ccccc1)C(=O)C1CCCN(c2ncnc3c2nc2n3CCCCC2)C1 (stereo unspecified)	-26.2% [at 46.1 µM]	–
CNC(=O)C1CC(=O)N(c2ccc(OCC(=O)Nc3ccccc3C)cc2)C1 (stereo unspecified)	5.17%	–
C=CCN1CCN(C(=O)CCCc2ccccc2)CC1	–	2.51 µM (active)
O=C(O)C[C@H](C(=O)OC[C@H]1CCCO1)N1CCOCC1	20%	–
Cc1nc2ccc(C(=O)N/N=C/c3ccc(O)cc3)cc2[nH]1	6.82% [at 46.1 µM]	–
Cc1cc(NC[C@@H]2CCCO2)n2c(nc3ccccc32)c1C#N	1.22% [at 46.1 µM]	–
COc1ccc(C(=O)Nc2ccnn2C2CCN(Cc3ccncc3)CC2)cc1	2.71%	–
CC(=O)OC[C@H]1O[C@H](CCO/N=C(\C)CCN2CCCCc3nc(C)c(C)cc32)C=C[C@@H]1OC(C)=O	16.2% [at 14.2 µM]	–

SMILES	activity change, negative = inhibition	Potency
COc1ccc(C)cc1N(CC(=O)N1CCCC1)S(=O)(=O)c1ccccc1	4.32% [at 46.1 µM]	–
Cc1cc(Br)ccc1NC(=O)CN(C)C(=O)CN1C(=O)NC2(CCCC2)C1=O	-2.22%	–
CCc1ccccc1NC(=S)N(CCN1CCCCCC1)Cc1ccco1	3.1% [at 46.1 µM]	–
O=C1COc2ccc(C(=O)COC(=O)CCOc3ccccc3)cc2N1	-20%	–
Cc1ccc(C)c(NC(=O)COC(=O)c2nn(C)c(=O)c3ccccc23)c1	11.2%	–
Cc1cc(C)nc(N2CCC(C(=O)Nc3ccc4c(c3)OCCO4)CC2)n1	-25.8% [at 46.1 µM]	–
CC(NS(=O)(=O)c1ccc(OCC(=O)N2CCCC2)cc1)c1ccccc1 (stereo unspecified)	1.04% [at 46.1 µM]	–
Cc1ccc2nc(C)c3c(c2c1)N(c1ccccc1)CC3	–	5.62 µM (active)
COc1ccc(OCC(O)CNCCNc2nccc(C(F)(F)F)n2)cc1 (stereo unspecified)	-10.5%	–
CN(C(=O)CC1C(=O)NCCN1Cc1ccc2ccccc2c1)C1CCOCC1 (stereo unspecified)	18.8%	–
Cc1ccc(-c2cc(N)on2)cc1	6.12%	–
CC(C)CCNC(=O)c1ccc2c(Cl)c3c(nc2c1)CCC3	–	10 µM (active)
Cc1cccc(NC(=O)C2CCN(C(=O)NC3CCCCC3)CC2)c1	6.86% [at 46.1 µM]	–
c1ccc2cc3c(NCCN4CCOCC4)ccnc3cc2c1	–	3.66 µM (active)
Cc1ccc(Nc2c3c(nc4ccccc24)CCC3)cc1	–	11.2 µM (active)
CCc1ccc2oc(-c3ccc(N)cc3)nc2c1	–	5.17 µM (active)
CC(NCc1ccccc1OC1CCCC1)c1ccccc1 (stereo unspecified)	–	7.94 µM (active)
Cc1ccc(N2CC(C(=O)Nc3ccc(N(C)C)cc3)CC2=O)cc1Cl (stereo unspecified)	1.2% [at 46.1 µM]	–
CC(=O)N1CCc2ccc(N)cc21	–	inactive
Cc1cccc(C)c1Nc1nnc(SCC(=O)Nc2sccc2C#N)s1	-34.2%	–
COc1cccc(C(=O)NNC(=O)c2cccc(F)c2)c1	6.02%	–
CC1CN(C(=O)CCC(=O)NCCCN2CCC(Cc3ccccc3)CC2)c2cc(Cl)ccc2O1 (stereo unspecified)	–	11.2 µM (active)
Cc1cccc(-c2nnc(SCC(=O)O)n2Cc2ccccc2)c1	11.9% [at 46.1 µM]	–
O=c1[nH]c(NCCO)nnc1Cc1ccc(Cl)cc1	-1%	–
Cc1cc(C)c(S(=O)(=O)N(C)CC(=O)NCC2CCCO2)c(C)c1 (stereo unspecified)	-8.6% [at 46.1 µM]	–
